Assay outcomes (PubChem BioAssay)
FXIa inh – human FXIa protease inhibitors, primary screen, biochemical, single compound per well. 0.3% of 33,000 active. inhibition, % at 10 µM. Coagulation factor XI (Homo sapiens), P03951. purified human FXIa, fluorogenic AMC substrate cleavage;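 active means inhibition above 40% in the primary screen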
FXIIa inh – human FXIIa protease inhibitors, primary screen, biochemical, single well; Coagulation factor XII (Homo sapiens), P00748; purified human FXIIa, AMC substrate fluorescence, 2 h; inhibition, % at 10 µM; 0.2% of 33,000 active; in the data active means inhibition above about 30%
Target sequence (P00748 20-372 limits assumed): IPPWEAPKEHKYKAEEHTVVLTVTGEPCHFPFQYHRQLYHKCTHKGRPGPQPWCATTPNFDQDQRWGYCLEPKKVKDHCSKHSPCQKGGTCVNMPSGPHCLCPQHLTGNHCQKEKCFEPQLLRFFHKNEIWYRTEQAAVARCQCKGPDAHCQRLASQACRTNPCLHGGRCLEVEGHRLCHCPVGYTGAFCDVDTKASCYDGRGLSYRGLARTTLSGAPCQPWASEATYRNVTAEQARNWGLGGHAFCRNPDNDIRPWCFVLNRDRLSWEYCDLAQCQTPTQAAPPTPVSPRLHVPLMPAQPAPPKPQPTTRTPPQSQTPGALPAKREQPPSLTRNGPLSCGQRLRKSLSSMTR
Target sequence (P00748 373-615 limits assumed): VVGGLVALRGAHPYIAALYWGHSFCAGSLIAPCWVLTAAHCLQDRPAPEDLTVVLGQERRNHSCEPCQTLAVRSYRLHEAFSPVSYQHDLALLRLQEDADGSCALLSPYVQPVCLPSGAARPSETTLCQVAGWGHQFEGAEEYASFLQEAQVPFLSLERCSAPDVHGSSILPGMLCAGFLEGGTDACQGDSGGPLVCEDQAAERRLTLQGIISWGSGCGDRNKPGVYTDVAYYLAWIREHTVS
Each line names hits and unclear results; the compound was inactive in the other large screens. The list is not random: actives were taken first. Their share in the collection is about 0.33%.

CCn1nc(CC(=O)Nc2nnc(CC(=O)N3CCCC3)s2)c2ccccc2c1=O	FXIa inh 66
O=C(O)c1cn(-c2ccccc2)nc1-c1cccnc1	none
O=C(CO/N=C/c1ccccc1)N1c2ccccc2Oc2ccccc21	none
CN(CC(=O)O/N=C(\N)c1ccc([N+](=O)[O-])cc1)S(=O)(=O)c1ccccc1	none
O=C(c1cn(-c2ccccc2)nc1-c1ccncc1)n1nnc2ccccc21	FXIa inh 96, FXIIa inh 89
Cc1cc(NC(=O)c2cccc(F)c2)ncc1NC(=O)c1ccco1	none
O=S(=O)(Nc1ccc(S(=O)(=O)Nc2cccc3ccccc23)cc1)c1ccccc1	none
CC1=CC(=NOC(=O)c2cccc([N+](=O)[O-])c2)C=C(C)C1=O	FXIIa inh 51
C=CCC(C)(NCc1ccccc1)c1ccco1 (configuration not stated)	none
OCCCn1c(-c2ccccc2)nc(=S)c2c1CCCC2	FXIa inh 43
CCn1nc(CC(=O)Nc2nnc(CC(=O)N3CCOCC3)s2)c2ccccc2c1=O	none
O=C(Oc1nsnc1N1CCOCC1)c1ccccc1	FXIa inh 66, FXIIa inh 63
O=C(Oc1ccc(OC(=O)N2CCOCC2)cc1)c1ccccc1	none
Cc1cc(NC(=O)C(C)C)ncc1NC(=O)Cc1ccccc1	FXIIa inh 38
CC1=CC(=O)C(C(C)C)=C/C1=N/OC(=O)c1cccc([N+](=O)[O-])c1	none
O=C(NCc1ccc2c(c1)OCO2)C1CCCN(S(=O)(=O)c2cccc3nonc23)C1 (configuration not stated)	none
COc1ccc2c(Cl)c(C(=O)NCCCn3ccnc3)sc2c1	none
O=c1[nH]c2cc3c(cc2cc1CN(CCO)S(=O)(=O)c1ccccc1Cl)OCCO3	none
O=S(=O)(Nc1cccc2nsnc12)c1ccccc1	FXIa inh 48
O=C(NCc1ccccc1)C1CCCN(S(=O)(=O)c2cccc3nonc23)C1 (configuration not stated)	FXIa inh 61
CCOC(=O)N=S(=O)(Oc1ccc([N+](=O)[O-])cc1)c1ccccc1 (configuration not stated)	FXIa inh 44
CN(C)CCCn1c(-c2ccccc2)nc(=S)c2c1CCCC2	none
COc1cccc(NC(=O)N(C2CCCCC2)C(C)c2cccs2)c1 (configuration not stated)	none
COc1ccc(CCSc2nnc(C3CCCCC3)n2N)cc1	none
Cc1ccc2cc(CCNC(=O)c3ccc4c(c3)OCO4)c(=O)[nH]c2c1C	none
